“And” between values parts separate entries of the source, which are not always exact repeats. Identical values can stand only once. Some structures have more than one record in an assay (separate samples or runs), and their calls can disagree. The source made the active and inactive calls.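 The calls were made as follows, unless noted: active = thallium flux through the channel raised or lowered by more than 3 SD from vehicle-only wells, actives on both sides; inactive = the rest.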
Experiments:
[1] = stimulators of nuclear beta-catenin in C2C12, primary screen, imaging, WNT3A-conditioned medium, mouse C2C12, NPC library (AID 1117326; in the data active = nuclear beta-catenin stimulation mostly above about 4.2%, no sharp cut-off; inactive = mostly below about 10%); conditions: stronger effect = higher value
[2] = stimulators of insulin release from INS-1E, primary screen, cell-based, 5 mM glucose, NPC library (AID 1117329;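 active = compound raises insulin release from rat beta cells at 5 mM glucose, no numeric limit stated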); conditions: rat INS-1E insulin secretion, at 10 µM, stronger effect = higher value
[3] = growth inhibition of GSK3B-pretreated HCT116 cells – cell-based, CellTiter-Glo, 0.2 to 20 µM (AID 1117336;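 active = compounds lowering colon cancer cell viability after pretreatment blocking the GSK3B kinase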); conditions: HCT116 viability after GSK3B inhibitor, at 20 µM, stronger effect = higher value
[4] = inhibition of endothelial tube formation, primary screen, imaging, VEGF stimulated, CD31 staining, tube area, NPC library (AID 1117340;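 active = compound that reduces growth-factor-driven endothelial tube area in a mixed cell culture, no cutoff stated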); conditions: VEGF-stimulated ADSC/ECFC co-culture, at 10 µM, stronger effect = higher value
[5] = glucagon-like peptide 1 release enhancers, primary assay, NCI-H716 cell line, NPC library (AID 1117341;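 active = compound raises GLP1 secretion from the human gut endocrine cells, with no numeric limit stated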); conditions: NCI-H716 cells, at 10 µM, stronger effect = higher value
[6] = HCT116 colon cancer cell growth inhibition, primary screen, CellTiter-Glo luminescence, NPC library (AID 1117342;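 active = compounds that lower survival of HCT116 colon cancer cells in the luminescence readout, no numeric limit stated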); conditions: at 20 µM (top of the series)
[7] = CellTiter-Glo luminescent readout of SW480 viability loss, NPC library primary (AID 1117343;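 active = compounds that lower viability of the colon cancer cells in the luminescence readout, with no numeric limit stated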); conditions: CellTiter-Glo luminescence; at 20 µM (top of the series)
[8] = decreased DLD-1 cellular survival, CellTiter-Glo luminescent readout, NPC compound collection, primary HTS (AID 1117346;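 active = compounds that lower survival of DLD-1 colon cancer cells in the luminescence readout, no cutoff given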); conditions: DLD-1 viability, CellTiter-Glo luminescence; at 20 µM (top of the series)
[9] = target: 6-phosphogluconate dehydrogenase, decarboxylating (Homo sapiens) (UniProt P52209); assay: 6PGD enzyme inhibitors, primary screen, biochemical, human, recombinant enzyme, NADPH absorbance (AID 1159550;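 active = at least 20% inhibition of 6-phosphogluconate dehydrogenase activity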); conditions: recombinant 6PGD, NADPH absorbance 341 nm; at 10 µM; stronger effect = higher value
Chain of 6-phosphogluconate dehydrogenase, decarboxylating (Homo sapiens) (P52209 whole entry, looked up): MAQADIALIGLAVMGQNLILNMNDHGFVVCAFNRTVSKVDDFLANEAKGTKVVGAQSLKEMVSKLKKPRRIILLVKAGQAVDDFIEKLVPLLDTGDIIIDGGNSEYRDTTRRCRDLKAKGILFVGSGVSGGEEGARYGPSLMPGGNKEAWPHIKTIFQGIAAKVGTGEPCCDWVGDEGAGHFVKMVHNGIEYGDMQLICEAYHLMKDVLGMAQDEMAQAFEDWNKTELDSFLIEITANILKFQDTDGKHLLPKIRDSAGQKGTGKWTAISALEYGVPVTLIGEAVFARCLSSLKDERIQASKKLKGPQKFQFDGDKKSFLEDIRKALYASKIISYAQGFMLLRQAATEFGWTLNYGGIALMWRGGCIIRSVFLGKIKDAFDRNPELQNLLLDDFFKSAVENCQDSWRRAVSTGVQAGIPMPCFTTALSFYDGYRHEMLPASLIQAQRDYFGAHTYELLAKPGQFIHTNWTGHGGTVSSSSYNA

[10] = differential killing of epithelial or mesenchymal cells, primary screen, imaging, PC-3E GFP, TEM4-18 mCherry, co-culture (AID 1345086;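 active = compounds killing one labelled cell type while sparing the other, by normalised counts and ratio limits, not self-fluorescent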;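 as to all read-outs here: cells exposed to compound for 72 h before imaging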;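 as to red/green cell ratio (normalised): normalised mesenchymal count divided by normalised epithelial count so high means epithelial killing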); conditions: imaging cell counts, at 1 µM; for red/green cell ratio (normalised): actives lie on both sides, counts scaled to control wells, 1 = unselective
[11] = survival rescue of mitochondrial mutant cells in low glucose, primary screen, MELAS cybrids, Rieske KO mouse fibroblasts, CellTiter-Glo (AID 1508586;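 active = mean z-score across replicates of 1.96 or higher in either the MELAS or the Rieske mutant cell line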;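 also: z relative to plate mean and SD of compound and empty wells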)
[12] = target: NAD(+) hydrolase SARM1 (Homo sapiens) (UniProt Q6SZW1); assay: SARM1 TIR NADase inhibitors, cell lysate, NAD-Glo luminescence (AID 1508614;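 active = compound whose remaining NAD level is above about 45 nM, limit read from the data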;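 also: higher remaining NAD means stronger inhibition of SARM1 NADase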); conditions: SAM-TIR HEK293T lysate NADase, at 1 µM, stronger effect = higher value
Chain of NAD(+) hydrolase SARM1 (Homo sapiens) (Q6SZW1 whole entry, looked up, the tested form may be a part): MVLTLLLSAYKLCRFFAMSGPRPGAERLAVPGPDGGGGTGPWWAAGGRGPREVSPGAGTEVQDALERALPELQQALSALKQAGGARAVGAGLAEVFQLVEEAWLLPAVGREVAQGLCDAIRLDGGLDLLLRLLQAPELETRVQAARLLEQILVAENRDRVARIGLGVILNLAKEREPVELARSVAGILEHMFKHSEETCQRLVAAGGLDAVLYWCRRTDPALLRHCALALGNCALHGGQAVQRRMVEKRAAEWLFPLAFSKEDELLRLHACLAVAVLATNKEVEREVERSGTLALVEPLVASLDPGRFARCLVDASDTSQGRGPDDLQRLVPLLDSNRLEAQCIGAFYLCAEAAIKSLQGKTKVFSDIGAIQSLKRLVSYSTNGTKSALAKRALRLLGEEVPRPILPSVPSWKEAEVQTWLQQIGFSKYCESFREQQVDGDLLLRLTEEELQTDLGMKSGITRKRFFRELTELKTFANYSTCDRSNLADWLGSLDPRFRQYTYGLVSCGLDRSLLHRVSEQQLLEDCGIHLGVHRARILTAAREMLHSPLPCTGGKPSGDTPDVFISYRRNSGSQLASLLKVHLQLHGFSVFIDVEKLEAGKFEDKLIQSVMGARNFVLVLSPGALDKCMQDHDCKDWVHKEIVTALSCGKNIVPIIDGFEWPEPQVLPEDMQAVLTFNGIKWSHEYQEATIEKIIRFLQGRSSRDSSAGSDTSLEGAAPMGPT

[13] = target: Mitogen-activated protein kinase 7 (Homo sapiens) (UniProt Q13164); assay: ERK5 transactivation activators in reporter cells, primary screen, cell-based, HTS (AID 1508626;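 active = luciferase signal above three times the same-plate solvent-only control wells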;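 also: luciferase driven by Gal4-ERK5 fusion binding five Gal4 sites before minimal TATA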); conditions: HeLa Gal4-ERK5 transactivation, 18 h, at 5 µM, stronger effect = higher value
Chain of Mitogen-activated protein kinase 7 (Homo sapiens) (Q13164 whole entry, looked up, the tested form may be a part): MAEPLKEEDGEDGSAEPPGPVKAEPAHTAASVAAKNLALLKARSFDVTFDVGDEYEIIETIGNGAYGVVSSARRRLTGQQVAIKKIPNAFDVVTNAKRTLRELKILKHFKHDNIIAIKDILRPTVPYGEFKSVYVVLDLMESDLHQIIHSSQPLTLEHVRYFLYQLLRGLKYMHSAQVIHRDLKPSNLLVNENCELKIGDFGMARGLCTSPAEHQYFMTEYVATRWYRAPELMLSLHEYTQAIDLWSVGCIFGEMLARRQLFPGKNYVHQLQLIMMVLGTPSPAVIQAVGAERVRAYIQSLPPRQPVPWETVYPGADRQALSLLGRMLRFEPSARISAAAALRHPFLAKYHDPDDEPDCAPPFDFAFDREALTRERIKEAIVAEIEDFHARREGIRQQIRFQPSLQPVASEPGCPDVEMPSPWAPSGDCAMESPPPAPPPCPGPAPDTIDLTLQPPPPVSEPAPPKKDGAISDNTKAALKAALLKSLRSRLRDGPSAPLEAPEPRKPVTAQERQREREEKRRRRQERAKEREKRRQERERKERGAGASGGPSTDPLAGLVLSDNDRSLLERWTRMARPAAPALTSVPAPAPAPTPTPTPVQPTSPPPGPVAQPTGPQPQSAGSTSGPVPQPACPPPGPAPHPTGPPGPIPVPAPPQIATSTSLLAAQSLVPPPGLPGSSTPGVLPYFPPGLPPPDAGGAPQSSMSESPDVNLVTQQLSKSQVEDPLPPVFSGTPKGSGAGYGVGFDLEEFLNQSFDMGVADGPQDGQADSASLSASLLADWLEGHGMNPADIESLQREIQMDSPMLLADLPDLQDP

F380Y = assay: modulators of BK channel variants, profiling panel, selectivity assay, cell-based, U2OS BacMam, thallium flux, beta subunits (AID 1259406); conditions: at 30 µM;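 also: initial slope of Thallos dye fluorescence rise after thallium is added; log ratio against the mean of 0.3% DMSO vehicle wells on the same plate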
F380Y/beta2Delta = assay: as above; conditions: at 30 µM
[14] = target: Calcium-activated potassium channel subunit alpha-1 (Homo sapiens) + Leucine-rich repeat-containing protein 26 (Homo sapiens) (UniProt Q12791+Q2I0M4); assay: as above; conditions: F380Y/Slo1WT/gamma1, at 30 µM
Chain of Calcium-activated potassium channel subunit alpha-1 (Homo sapiens) + Leucine-rich repeat-containing protein 26 (Homo sapiens) (Q2I0M4 whole entry, looked up, one chain of several): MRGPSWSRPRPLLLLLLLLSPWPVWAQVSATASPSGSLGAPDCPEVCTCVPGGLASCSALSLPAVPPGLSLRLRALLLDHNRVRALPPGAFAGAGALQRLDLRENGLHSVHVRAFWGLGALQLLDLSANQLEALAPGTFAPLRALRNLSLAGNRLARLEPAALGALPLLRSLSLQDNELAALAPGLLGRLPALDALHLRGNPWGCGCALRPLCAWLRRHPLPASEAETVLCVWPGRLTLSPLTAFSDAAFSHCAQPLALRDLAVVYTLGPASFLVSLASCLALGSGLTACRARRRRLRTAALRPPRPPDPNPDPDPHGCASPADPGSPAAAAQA

R275C = assay: as above; conditions: at 30 µM
R275C/beta1 = assay: as above; conditions: at 30 µM
R275C/beta2Delta = assay: as above; conditions: at 30 µM
[15] = sensitizers of A549 cells to miR-34 induction, primary screen, imaging, A549 dox-inducible miR-34, nuclei and caspase counts (AID 1347080;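 active = compounds whose cell count with miR-34 switched on is under 0.7 times the count with it off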); conditions: A549 miR-34 inducible, Hoechst nuclei count, 48 h
[16] = measured here: epithelial PC-3E GFP cell survival
[17] = measured here: mesenchymal TEM4-18 mCherry cell survival
[18] = MELAS cybrid survival, CellTiter-Glo 48 h, stronger effect = higher value
[19] = Rieske KO mouse fibroblast survival, CellTiter-Glo 72 h
[20] = stronger effect = lower value, cell number ratio, induced over uninduced
[21] = measured here: relative caspase fold change +Dox/-Dox
[22] = measured here: total cells with miR-34 induction, stronger effect = lower value
[23] = measured here: total cells without miR-34 induction

O=C1NC(=O)C(c2ccccc2)(c2ccccc2)N1
-1.75 and 0.128: z-score [11, 19]
0.8%: nuclear beta-catenin stimulation ([1]; stimulation, at 2 µM)
0.99: normalised cell number [10, 17]
inactive: nuclear beta-catenin stimulation ([1]; at 10 µM) 0.1% | insulin secretion stimulation [2] -0.3% | viability decrease [3] 7% | tube area decrease [4] -8.6% | GLP1 secretion stimulation [5] 3.3% | inhibition of viability [6] 0.15% | viability decrease (inhibition) [7] 45.8% | viability decrease (inhibition) [8] -0.3% | inhibition [9] 6.59% | red/green cell ratio (normalised) [10] 0.93 | remaining NAD [12] 10 nM | luciferase signal [13] 68 AU | log fold change Tl+ flux (F380Y) 0.0665 | log fold change Tl+ flux (F380Y/beta2Delta) -0.01 | log fold change Tl+ flux [14] -0.0118 | log fold change Tl+ flux (R275C) -0.00405 | log fold change Tl+ flux (R275C/beta1) -0.0211 | log fold change Tl+ flux (R275C/beta2Delta) 0.0126
2.18 (active) and -0.393 (inactive): z-score [11, 18]
1.07: normalised cell number [10, 16]

c1ccc2c(c1)CCCC2C1=NCCN1 (centres undefined)
inactive: nuclear beta-catenin stimulation ([1]; at 10 µM) 4.7% | insulin secretion stimulation [2] -0.4% | viability decrease [3] -30.2% | tube area decrease [4] -9.5% | GLP1 secretion stimulation [5] 0.9% | inhibition of viability [6] 0.6% | viability decrease (inhibition) [7] 11.2% | viability decrease (inhibition) [8] -6.9% | inhibition [9] 19.3% | red/green cell ratio (normalised) [10] 1.32 | z-score [11, 18] -0.281 and -0.833 | remaining NAD [12] 10 nM | luciferase signal [13] 44 AU | log fold change Tl+ flux (F380Y) -0.0277 | log fold change Tl+ flux (F380Y/beta2Delta) -0.0151 | log fold change Tl+ flux [14] 0.0123 | log fold change Tl+ flux (R275C) -0.00319 | log fold change Tl+ flux (R275C/beta1) -0.00185 | log fold change Tl+ flux (R275C/beta2Delta) -0.0361
-0.1%: nuclear beta-catenin stimulation ([1]; stimulation, at 2 µM)
-0.176 and -0.558: z-score [11, 19]
1.36: normalised cell number [10, 17]
1.03: normalised cell number [10, 16]

C[C@H](CS)C(=O)N1CCC[C@H]1C(=O)O
inactive: nuclear beta-catenin stimulation ([1]; at 10 µM) 0.8% | insulin secretion stimulation [2] -2.3% | viability decrease [3] -11.6% | tube area decrease [4] 12.5% | GLP1 secretion stimulation [5] 2.3% | inhibition of viability [6] -2.6% | viability decrease (inhibition) [7] 27.6% | viability decrease (inhibition) [8] -2.15% | inhibition [9] -3.72% | red/green cell ratio (normalised) [10] 1.1 | z-score [11, 18] -0.272 and -0.072 | remaining NAD [12] 10 nM | luciferase signal [13] 52 AU | log fold change Tl+ flux (F380Y) -0.0244 | log fold change Tl+ flux (F380Y/beta2Delta) 0.00669 | log fold change Tl+ flux [14] 0.0254 | log fold change Tl+ flux (R275C) 0.0445 | log fold change Tl+ flux (R275C/beta1) -0.0207 | log fold change Tl+ flux (R275C/beta2Delta) 0.0269
-0.06 and -1.18: z-score [11, 19]
0.9%: nuclear beta-catenin stimulation ([1]; stimulation, at 2 µM)
1.1: normalised cell number [10, 17]
1.01: normalised cell number [10, 16]

Nc1ccc(S(=O)(=O)c2ccc(N)cc2)cc1
9830 and 8600 and 10200: cell count [15, 22]
2.46 and 1.04 and 1.7: fold change [15, 21]
active: viability decrease (inhibition) [7] 59.5%
1.14: normalised cell number [10, 16]
10800 and 9580 and 11700: cell count [15, 23]
-0.4%: nuclear beta-catenin stimulation ([1]; stimulation, at 2 µM)
0.158: z-score [11, 19]
1.49: normalised cell number [10, 17]
inactive: nuclear beta-catenin stimulation ([1]; at 10 µM) -0.7% | insulin secretion stimulation [2] -2.3% | viability decrease [3] -8.05% | tube area decrease [4] 8.8% | GLP1 secretion stimulation [5] -1.2% | inhibition of viability [6] 1.3% | viability decrease (inhibition) [8] 7.95% | inhibition [9] 14.4% | red/green cell ratio (normalised) [10] 1.31 | fold change [15, 20] 0.912 and 0.897 and 0.875 | z-score [11, 18] 0.848 | remaining NAD [12] 10 nM | luciferase signal [13] 32 AU | log fold change Tl+ flux (F380Y) 0.0363 | log fold change Tl+ flux (F380Y/beta2Delta) 0.0421 | log fold change Tl+ flux [14] -0.0163 | log fold change Tl+ flux (R275C) -0.00888 | log fold change Tl+ flux (R275C/beta1) -0.0191 | log fold change Tl+ flux (R275C/beta2Delta) 0.0154

CCCCC1=NC2(CCCC2)C(=O)N1Cc1ccc(-c2ccccc2-c2nn[nH]n2)cc1
-0.504: z-score [11, 19]
0.82: normalised cell number [10, 16]
active: log fold change Tl+ flux (R275C/beta1) 0.109 | log fold change Tl+ flux (R275C/beta2Delta) 0.104
7550 and 13800: cell count [15, 23]
7090 and 11900: cell count [15, 22]
inactive: nuclear beta-catenin stimulation ([1]; at 10 µM) 1.9% | insulin secretion stimulation [2] 1.8% | viability decrease [3] -43% | tube area decrease [4] -17.7% | GLP1 secretion stimulation [5] -0.1% | inhibition of viability [6] -0.43% | viability decrease (inhibition) [7] -11.7% | viability decrease (inhibition) [8] -12.4% | inhibition [9] -3.55% | red/green cell ratio (normalised) [10] 1.43 | fold change [15, 20] 0.939 and 0.866 | z-score [11, 18] -0.829 | remaining NAD [12] 10 nM | luciferase signal [13] 56 AU | log fold change Tl+ flux (F380Y) 0.0685 | log fold change Tl+ flux (F380Y/beta2Delta) 0.0508 | log fold change Tl+ flux [14] -0.00804 | log fold change Tl+ flux (R275C) 0.00561
1.55 and 6.32: fold change [15, 21]
0.1%: nuclear beta-catenin stimulation ([1]; stimulation, at 2 µM)
1.18: normalised cell number [10, 17]

CCCNC(=O)NS(=O)(=O)c1ccc(Cl)cc1
-0.188 and -0.232: z-score [11, 19]
8.3%: nuclear beta-catenin stimulation ([1]; stimulation, at 2 µM)
1.08: normalised cell number [10, 16]
active: luciferase signal [13] 276 AU
1.29: normalised cell number [10, 17]
inactive: nuclear beta-catenin stimulation ([1]; at 10 µM) 4.6% | insulin secretion stimulation [2] 1.5% | viability decrease [3] 4.6% | tube area decrease [4] -1.2% | GLP1 secretion stimulation [5] 6.4% | inhibition of viability [6] 2.7% | viability decrease (inhibition) [7] -4.3% | viability decrease (inhibition) [8] -8.8% | inhibition [9] 14.6% | red/green cell ratio (normalised) [10] 1.2 | z-score [11, 18] -0.244 and -0.535 | remaining NAD [12] 10 nM | log fold change Tl+ flux (F380Y) -0.0312 | log fold change Tl+ flux (F380Y/beta2Delta) -0.00553 | log fold change Tl+ flux [14] -0.0083 | log fold change Tl+ flux (R275C) 0.0359 | log fold change Tl+ flux (R275C/beta1) 0.0476 | log fold change Tl+ flux (R275C/beta2Delta) 0.0638

Cc1nc2ccccn2c(=O)c1CCN1CCC(C(=O)c2ccc(F)cc2)CC1
0.87: normalised cell number [10, 16]
active: inhibition of viability [6] 67.9%
inactive: nuclear beta-catenin stimulation ([1]; at 10 µM) -0.7% | insulin secretion stimulation [2] 3.35% | viability decrease [3] 24.3% | tube area decrease [4] 6% | GLP1 secretion stimulation [5] 10.6% | viability decrease (inhibition) [7] 30.7% | viability decrease (inhibition) [8] 11.5% | inhibition [9] 0.157% | red/green cell ratio (normalised) [10] 1.29 | z-score [11, 18] -0.0109 | remaining NAD [12] 10 nM | luciferase signal [13] 52 AU | log fold change Tl+ flux (F380Y) 0.00566 | log fold change Tl+ flux (F380Y/beta2Delta) -0.00369 | log fold change Tl+ flux [14] -0.0679 | log fold change Tl+ flux (R275C) -0.025 | log fold change Tl+ flux (R275C/beta1) -0.0266 | log fold change Tl+ flux (R275C/beta2Delta) -0.0363
-2.4%: nuclear beta-catenin stimulation ([1]; stimulation, at 2 µM)
-0.116: z-score [11, 19]
1.12: normalised cell number [10, 17]
